High-throughput results: PubChem, National Center for Advancing Translational Sciences (NCATS)
A selection: hits, their analogues and other compounds. The true share with any hit is near 1.7%.
GLP1R inv ag: acts as inverse agonist at human GLP-1 receptor; P43220; HEK293 GLP-1R CRE-luciferase, luminescence, 24 h; GLP-1R form is constitutively active; AID 624417; Potency, µM (top dose mostly 38.3 µM), inactives show at the highest dose activity change, negative = inhibition, usual class: inhibitors; 410,000 compounds, 1.6% hits; further: on the % scale 0 is the no-effect control and ±100 the full control effect; nearly all actives have a fitted effect of over 55% in size
Target sequence (P43220 whole entry, looked up): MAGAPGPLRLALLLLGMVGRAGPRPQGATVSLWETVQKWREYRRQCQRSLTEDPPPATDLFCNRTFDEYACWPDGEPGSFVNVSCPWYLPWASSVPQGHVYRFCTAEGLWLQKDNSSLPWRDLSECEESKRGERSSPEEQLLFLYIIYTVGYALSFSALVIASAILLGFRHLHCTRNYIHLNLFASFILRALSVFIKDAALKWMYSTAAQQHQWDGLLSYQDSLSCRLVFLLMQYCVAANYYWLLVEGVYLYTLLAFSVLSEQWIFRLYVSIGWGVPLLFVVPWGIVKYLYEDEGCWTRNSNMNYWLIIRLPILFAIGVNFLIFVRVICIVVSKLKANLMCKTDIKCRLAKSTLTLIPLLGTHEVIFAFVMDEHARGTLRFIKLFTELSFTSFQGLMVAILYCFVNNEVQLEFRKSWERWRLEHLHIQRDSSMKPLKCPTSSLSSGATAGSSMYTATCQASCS
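qHTS in 1536-well format: reporter HEK293 cells expressing constitutive GLP-1R activity in DMEM + 10% Nu serum, 24 hr with compounds at 37 deg C, luminescence read after 12 min with detection reagent.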
HEK293 tox: cytotoxicity counter-screen for GLP-1 receptor inverse agonists; HEK293 cAMP-luciferase reporter cells, luminescence, 24 h; Potency, µM (highest dose often 38.3 µM), inactives show at the highest dose activity change, negative = inhibition, hits mostly inhibitors; 410,000 compounds, 0.13% hits; AID 624418;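 further: loss of luciferase light is scored as toxicity; on the % scale 0 is the no-effect control and ±100 the full control effect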
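Quantitative HTS format, 1536 wells, 200 cells/uL seeded. Compounds: 23 nL, 24 h, 37 °C. Detection: luciferase reagent, luminescence at 12 min RT; decreased signal taken as cytotoxic.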
GLP-1R agonist: activates the human GLP-1 receptor | HEK293 GLP-1R CRE-luciferase, luminescence, 4-6 h; cells express a hypersensitive GLP-1R form | Potency, µM (top dose mostly 45.6 µM), for the others: at the highest dose activation, hits mostly activators | 380,000 compounds, 0.007% hits; further: % of control where 0% means no effect
The depositor's hits bear a star; ? = inconclusive; / = no result shown; [ ] = another dose, or the depositor's remark. The call rests on the fitted dose curve; in most records, active means well fitted curve in the direction sought with a large enough effect; inconclusive means small, poorly fitted or top-dose-only effect, or another doubt; inactive means no such curve, though single readings can be large; an effect the other way counts as inactive or inconclusive. Potency means the concentration at half of the fitted maximal effect.

SMILES	GLP1R inv ag	HEK293 tox	GLP-1R agonist
C(=C\c1ccccc1)/CSc1nnc(-c2ccccc2)n1Cc1ccco1	7.1µM*	-30%	7%
Cc1ccc(SCC(=O)Nc2ccccc2N2CCOCC2)cc1	7.9µM*	3%	11%
O=S(=O)(c1cc(F)ccc1F)N1CCC2(CC1)OCCO2	7%	2%	-5%
COc1cccc(NC(=O)Cn2c(=O)n(Cc3ccc4c(c3)OCO4)c(=O)c3oc4ccccc4c32)c1	-1%	-5%	/
COC(=O)CCn1cnc2onc(-c3cc(F)cc(F)c3)c2c1=O	0%	1%	1%
Cc1cccc(CC(C)NC(=O)c2cc(COc3ccc(C)c(C)c3)on2)n1 (stereo not given)	10µM*	3%	4%
CCCn1c(C(C)Nc2nc(-c3cccc(Br)c3)cs2)nc2ccccc21 (stereo not given)	?	-25%	15%
COc1ccccc1NS(=O)(=O)c1cccc(C(=O)N2CCN(C/C=C/c3ccccc3)CC2)c1	?	-15%	-5%
COc1ccc(-c2onc(C)c2C)cc1S(=O)(=O)NCC1CCN(Cc2ccccc2F)CC1	-20%	-3%	/
CC1(C)SC(=S)N(NC(=O)Nc2cccc3ccccc23)C1N(O)C(=O)Nc1ccccc1 (stereo not given)	11µM*	-22%	-12%
Cc1cc(NC(=O)CN2C(=O)NC3(CCCCC3)C2=O)ccc1N1CCCC1	?	1%	-3%
O=S(=O)(Cc1ncc(C(F)(F)F)cc1Cl)c1ccccc1	-13%	-13%	5%
Cc1cccc(NC(=O)CSc2cccc3cccnc23)c1	-8%	-9%	24%
CC/C=C(\C(=O)N[C@H]1C(=O)N2C(C(=O)OCOC(=O)C(C)(C)C)=C(COC(N)=O)CS[C@H]12)c1csc(N)n1	/	/	0%
O=C(NC1CCCC1)C(c1ccc(F)cc1)N(C(=O)Cc1cccs1)c1ccc2c(c1)OCCO2 (stereo not given)	0%	9%	2%
COc1ccc(NC(=O)CSc2nnc(N)s2)cc1S(=O)(=O)N1CCCCC1	13%	4%	10%
COc1ccc2oc(=O)c(C(=O)N3CCN(c4ccc(C)cc4)CC3)cc2c1	-2%	-8%	0%
Cc1ccc2cc(NC(=O)c3ccc(C(C)(C)C)cc3)ccc2n1	4µM*	-35%	-4%
O=C(NC1CCCCC1)C(c1ccnc2ccccc12)n1c(=O)c(-c2ccco2)nc2ccccc21 (stereo not given)	5%	-4%	/
S=C(c1ccc(-c2ccc(Cl)cc2Cl)o1)N1CCCCC1	10µM*	-3%	5%
C/C(=N\NC(=O)c1ccccc1)c1ccccc1F	22%	13%	4%
Cc1ccc(CN2C(=O)CCC2C(=O)NCc2ccccc2Cl)cc1 (stereo not given)	1%	0%	0%
Cc1cc(NC(=O)CSc2nc(-c3ccco3)cc(C(F)(F)F)n2)n(-c2ccccc2)n1	-25%	-11%	9%
COc1cc(/C=C/C(=O)OCC(=O)NCCC2=CCCCC2)cc(OC)c1OC	11%	-7%	8%
COc1ccc(OCc2n(CC(=O)OC3CC(C)CCC3C(C)C)c3ccccc3[n+]2C)cc1 (stereo not given)	?	?	1%
SMILES	GLP1R inv ag	HEK293 tox	GLP-1R agonist
COC(=O)c1cc(NC(=O)/C=C/c2ccc3c(c2)OCO3)cc(C(=O)OC)c1	0%	-17%	-5%
COc1ccc(S(=O)(=O)Nc2ccccc2C(=O)Nc2nc(-c3ccc(F)cc3)cs2)cc1OC	?	13%[1.53 µM]	-13%
COc1ccc(C(=O)NC(Nc2ccccc2)C(Cl)(Cl)Cl)cc1 (stereo not given)	7.1µM*	-18%	-5%
COC(=O)C(Oc1ccc2c(-c3ccc(OC)cc3)cc(=O)oc2c1)c1ccccc1 (stereo not given)	-29%	-11%	4%
Cc1cc(C(=O)COC(=O)C2=COCCO2)c(C)n1-c1ccc2c(c1)OCO2	?	-15%	0%
CC(C)Oc1cc(F)ccc1-c1cc(C(=O)Nc2ccccc2)[nH]n1	11µM*	-2%	28%
Cn1c(-c2ccccc2)c(/C=N/NC(=O)c2ccc(O)cc2)c2ccccc21	7.1µM*	-20%	12%
CN(C(=O)Cc1c[nH]c2ccccc12)C(C(=O)Nc1ccc2c(c1)OCO2)c1ccccc1 (stereo not given)	?	-9%	8%
O=C(Nc1ccc(F)c(F)c1)c1ccc(F)c(S(=O)(=O)N2CCC3(CC2)OCCO3)c1	3.5µM*	-11%	-1%
Cc1ccc(NC(=S)/C(=C(\[O-])c2ccc(Cl)s2)[n+]2cccc(CO)c2)cc1C	?	-21%	-14%
CCOC(=O)Cc1csc(NC(=O)Nc2cccc(Cl)c2)n1	?	-18%	11%
Cc1ccc(OCc2nnc(SCC(=O)C(C)(C)C)n2Cc2ccco2)cc1	2µM*	14%	13%
C[C@@H]1CN([C@H](C)CO)C(=O)Cc2cc(NS(=O)(=O)c3ccc(Cl)cc3)ccc2O[C@H]1CN(C)Cc1ccc(C(F)(F)F)cc1	10µM*	-56%	-4%
NC(=S)NN=C1Cc2cccc3cccc1c23	?	?	-24%
CCN(CC)S(=O)(=O)c1ccc2oc(SCC(=O)Nc3cc(C)on3)nc2c1	?	?	-12%
Cc1ccccc1C(=O)NC1CCN(Cc2ccccc2)CC1	2%	1%	2%
CCOC(=O)c1cn2nc(N3CCCCC3)ccc2n1	?	8%	-4%
Cc1c(C(=O)N(Cc2ccc(N(C)C)cc2)CC2CCCO2)oc2ccc(Cl)cc12 (stereo not given)	21%	8%	/
COc1cccc(OCC(O)CN2CCN(c3ccccc3)CC2)c1 (stereo not given)	?	-3%	-4%
O=C(CCc1ccc(O)cc1)c1c(O)cc(O)cc1O	-15%	-8%	6%
COc1cccc(C2CCCN2Cc2nc(CCC(C)C)no2)c1 (stereo not given)	?	15%	4%
COc1cccc(CN(C)CC(=O)Nc2cc(S(=O)(=O)N3CCCC3)ccc2Cl)c1OC	7.9µM*	4%	0%
O=C(CCl)Nc1ccc(-c2ccccc2)cc1	10µM*	?	-4%
COc1ccc(-c2csc(N(CCCN(C)C)C(=O)c3ccccc3C)n2)cc1	2.8µM*	?	-3%
CCCC#Cc1ccc2c(c1)O[C@@H](CN(C)Cc1ccc3c(c1)OCO3)[C@H](C)CN([C@@H](C)CO)S2(=O)=O	?	-11%	9%
SMILES	GLP1R inv ag	HEK293 tox	GLP-1R agonist
CCOC(=O)c1c(C)[nH]c(N=Nc2ccccc2)c1C	10µM*	?	11%
O=C(N/N=C/c1ccccn1)c1cc(C2CC2)nc2ccccc12	-11%	-20%	12%
CCOc1ccc(CN(C)C(=O)CNC(=O)c2cc(OC)c(OC)c(OC)c2)cc1	-18%	2%	13%
CCN(CC(=O)NCc1ccc(Cl)cc1)C(=O)NCc1ccc(Cl)cc1	?	11%	1%
Clc1ccc(-n2nnnc2-c2cnc(-c3ccncc3)nc2-c2cccs2)cc1	?	-16%	-7%
CCOc1ccc(CCNC(c2nnc(-c3ccccc3)o2)c2ccccc2Cl)cc1OCC (stereo not given)	10µM*	-1%	/
COc1cc(C2Oc3ccccc3C=C2[N+](=O)[O-])cc(OC)c1OC (stereo not given)	11µM*	-21%	-17%
COc1ccccc1CN1CCC(CNS(=O)(=O)c2cc(-c3cc(C)no3)ccc2OC)CC1	11µM*	-16%	14%
CC(=O)Nc1cc(-c2ccccc2)cn2c(-c3cccc(C(C)=O)c3)cnc12	-15%	-3%	4%
CC(Nc1ccc(-c2nc(-c3ccncc3)no2)cc1[N+](=O)[O-])c1ccccc1 (stereo not given)	?	-5%	/
CCN(CC)S(=O)(=O)c1ccc(N/N=C/c2ccc(O)cc2)nc1	8%	-8%	7%
Cc1onc(-c2ccccc2)c1C(=O)Nc1cccc(OC(C)C)c1	11µM*	-8%	-4%
